# Hit rate of the full screen: of about 5,500 compounds, about 2,000 (36%) were called active. Not shown: some 18% with an inconclusive outcome. Some of the results follow. Unmarked numbers belong to inactive results. Rule as the data show it: active = normalized growth mostly below about 0.91 (no sharp cut-off); inconclusive = no clear call, values can overlap the other calls; inactive = mostly above about 0.92.
# Test: chemical genetic growth profiling, strain panel (AID 1159580);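 also: tested at 20 µM; growth read once vehicle control cultures reached saturation at 30 °C; 1 = growth at the plate median or of vehicle wells; lower values mean less growth of the strain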
# Details: growth OD
smiles,measurement,setting,value
C[C@@H]1CC[C@@]23CCC4(C)[C@@](C=CC5[C@@]6(C)CC[C@H](O)C(C)(C)C6CC[C@]54C)(OC2=O)C3[C@H]1C (stereo partly drawn),normalized growth,"S. cerevisiae deletion strains, locus YJR043C, strain POL32, stronger effect = lower value",1
same,normalized growth,"S. cerevisiae deletion strains, locus YJR066W, strain TOR1, stronger effect = lower value",0.991
same,normalized growth,"S. cerevisiae deletion strains, locus YJR075W, strain HOC1, stronger effect = lower value",1.02
same,normalized growth,"S. cerevisiae deletion strains, locus YKL009W, strain mrt4, stronger effect = lower value",1.26 [resistant] (active)
same,normalized growth,"S. cerevisiae deletion strains, locus YKL085W, strain MDH1 (second series), stronger effect = lower value",1
same,normalized growth,"S. cerevisiae deletion strains, locus YKL085W, strain MDH1, stronger effect = lower value",1
same,normalized growth,"S. cerevisiae deletion strains, locus YKL160W, strain elf1, stronger effect = lower value",1.01
same,normalized growth,"S. cerevisiae deletion strains, locus YKL190W, strain CNB1, stronger effect = lower value",1.01
same,normalized growth,"S. cerevisiae deletion strains, locus YKR001C, strain vps1, stronger effect = lower value",1.06
same,normalized growth,"S. cerevisiae deletion strains, locus YKR026C, strain gcn3, stronger effect = lower value",1.01
same,normalized growth,"S. cerevisiae deletion strains, locus YKR091W, strain srl3, stronger effect = lower value",1
same,normalized growth,"S. cerevisiae deletion strains, locus YLL001W, strain dnm1, stronger effect = lower value",1.02
same,normalized growth,"S. cerevisiae deletion strains, locus YLL026W, stronger effect = lower value",1
same,normalized growth,"S. cerevisiae deletion strains, locus YLL041C, strain sdh2, stronger effect = lower value",1
same,normalized growth,"S. cerevisiae deletion strains, locus YLR027C, strain aat2, stronger effect = lower value",1
same,normalized growth,"S. cerevisiae deletion strains, locus YLR039C, strain RIC1, stronger effect = lower value",1.09
same,normalized growth,"S. cerevisiae deletion strains, locus YLR058C, strain SHM2, stronger effect = lower value",1.02
same,normalized growth,"S. cerevisiae deletion strains, locus YLR102C, strain apc9, stronger effect = lower value",1.03
same,normalized growth,"S. cerevisiae deletion strains, locus YLR113W, strain HOG1, stronger effect = lower value",1.02
same,normalized growth,"S. cerevisiae deletion strains, locus YLR221C, strain rsa3, stronger effect = lower value",0.998
same,normalized growth,"S. cerevisiae deletion strains, locus YLR258W, strain gsy2, stronger effect = lower value",0.996
same,normalized growth,"S. cerevisiae deletion strains, locus YLR262C, strain YPT6 (second series), stronger effect = lower value",1.02
same,normalized growth,"S. cerevisiae deletion strains, locus YLR262C, strain YPT6, stronger effect = lower value",1.09
same,normalized growth,"S. cerevisiae deletion strains, locus YLR268W, strain sec22, stronger effect = lower value",1.03
same,normalized growth,"S. cerevisiae deletion strains, locus YLR320W, strain mms22, stronger effect = lower value",1.01
same,normalized growth,"S. cerevisiae deletion strains, locus YLR330W, strain CHS5, stronger effect = lower value",1.03
same,normalized growth,"S. cerevisiae deletion strains, locus YLR342W, strain FKS1 (second series), stronger effect = lower value",1.02
same,normalized growth,"S. cerevisiae deletion strains, locus YLR342W, strain FKS1, stronger effect = lower value",1.01
same,normalized growth,"S. cerevisiae deletion strains, locus YLR357W, strain rsc2, stronger effect = lower value",1.07
same,normalized growth,"S. cerevisiae deletion strains, locus YLR370C, strain arc18, stronger effect = lower value",1.01
same,normalized growth,"S. cerevisiae deletion strains, locus YLR371W, strain rom2, stronger effect = lower value",1.29 [resistant] (active)
same,normalized growth,"S. cerevisiae deletion strains, locus YLR384C, strain iki3, stronger effect = lower value",0.981
same,normalized growth,"S. cerevisiae deletion strains, locus YLR418C, strain cdc73, stronger effect = lower value",1.07
same,normalized growth,"S. cerevisiae deletion strains, locus YML016C, strain PPZ1, stronger effect = lower value",1.01
same,normalized growth,"S. cerevisiae deletion strains, locus YML032C, strain rad52, stronger effect = lower value",1.02
same,normalized growth,"S. cerevisiae deletion strains, locus YML120C, strain ndi1, stronger effect = lower value",1
same,normalized growth,"S. cerevisiae deletion strains, locus YML124C, strain tub3, stronger effect = lower value",1
same,normalized growth,"S. cerevisiae deletion strains, locus YMR058W, strain fet3, stronger effect = lower value",1
same,normalized growth,"S. cerevisiae deletion strains, locus YMR078C, strain ctf18, stronger effect = lower value",0.991
same,normalized growth,"S. cerevisiae deletion strains, locus YMR125W, strain sto1, stronger effect = lower value",1.01
same,normalized growth,"S. cerevisiae deletion strains, locus YMR129W, stronger effect = lower value",0.997
same,normalized growth,"S. cerevisiae deletion strains, locus YMR205C, strain PFK2, stronger effect = lower value",1.02
same,normalized growth,"S. cerevisiae deletion strains, locus YMR223W, strain ubp8, stronger effect = lower value",1.08
same,normalized growth,"S. cerevisiae deletion strains, locus YMR231W, strain pep5, stronger effect = lower value",0.98
same,normalized growth,"S. cerevisiae deletion strains, locus YMR307W, strain GAS1, stronger effect = lower value",1.13
same,normalized growth,"S. cerevisiae deletion strains, locus YNL067W, strain RPL9B, stronger effect = lower value",1.01
same,normalized growth,"S. cerevisiae deletion strains, locus YNL071W, strain lat1, stronger effect = lower value",1.01
same,normalized growth,"S. cerevisiae deletion strains, locus YNL183C, strain NPR1, stronger effect = lower value",0.998
same,normalized growth,"S. cerevisiae deletion strains, locus YNL209W, strain ssb2, stronger effect = lower value",1.01
same,normalized growth,"S. cerevisiae deletion strains, locus YNL233W, strain BNI4, stronger effect = lower value",1.05
same,normalized growth,"S. cerevisiae deletion strains, locus YNL248C, strain rpa49, stronger effect = lower value",1.01
same,normalized growth,"S. cerevisiae deletion strains, locus YNL250W, strain rad50, stronger effect = lower value",1
same,normalized growth,"S. cerevisiae deletion strains, locus YNL271C, strain bni1, stronger effect = lower value",0.994
same,normalized growth,"S. cerevisiae deletion strains, locus YNL298W, strain CLA4, stronger effect = lower value",1
same,normalized growth,"S. cerevisiae deletion strains, locus YNL307C, strain MCK1, stronger effect = lower value",1
same,normalized growth,"S. cerevisiae deletion strains, locus YNL322C, strain KRE1 (second series), stronger effect = lower value",0.998
same,normalized growth,"S. cerevisiae deletion strains, locus YNR049C, strain mso1, stronger effect = lower value",1.01
same,normalized growth,"S. cerevisiae deletion strains, locus YNR052C, strain pop2, stronger effect = lower value",1.02
same,normalized growth,"S. cerevisiae deletion strains, locus YOL006C, strain TOP1, stronger effect = lower value",1.08
same,normalized growth,"S. cerevisiae deletion strains, locus YOL012C, strain htz1",2.58 [resistant] (active)
same,normalized growth,"S. cerevisiae deletion strains, locus YOL147C, strain pex11, stronger effect = lower value",1.01
same,normalized growth,"S. cerevisiae deletion strains, locus YOR001W, strain rrp6, stronger effect = lower value",1
same,normalized growth,"S. cerevisiae deletion strains, locus YOR061W, strain CKA2, stronger effect = lower value",1.01
same,normalized growth,"S. cerevisiae deletion strains, locus YOR069W, strain VPS5, stronger effect = lower value",1.01
same,normalized growth,"S. cerevisiae deletion strains, locus YOR070C, strain gyp1, stronger effect = lower value",1.03
same,normalized growth,"S. cerevisiae deletion strains, locus YOR080W, strain dia2, stronger effect = lower value",1.09
same,normalized growth,"S. cerevisiae deletion strains, locus YOR083W, strain WHI5, stronger effect = lower value",1.01
same,normalized growth,"S. cerevisiae deletion strains, locus YOR106W, strain vam3, stronger effect = lower value",1.02
same,normalized growth,"S. cerevisiae deletion strains, locus YOR136W, strain idh2, stronger effect = lower value",1.06
same,normalized growth,"S. cerevisiae deletion strains, locus YOR144C, strain elg1, stronger effect = lower value",0.997
same,normalized growth,"S. cerevisiae deletion strains, locus YOR184W, strain ser1, stronger effect = lower value",1.05
same,normalized growth,"S. cerevisiae deletion strains, locus YOR231W, strain MKK1, stronger effect = lower value",1.02
same,normalized growth,"S. cerevisiae deletion strains, locus YOR265W, strain rbl2, stronger effect = lower value",1.01
same,normalized growth,"S. cerevisiae deletion strains, locus YOR270C, strain vph1, stronger effect = lower value",1.05
same,normalized growth,"S. cerevisiae deletion strains, locus YOR290C, strain snf2, stronger effect = lower value",1
same,normalized growth,"S. cerevisiae deletion strains, locus YOR316C, strain cot1, stronger effect = lower value",1.03
same,normalized growth,"S. cerevisiae deletion strains, locus YPL051W, strain arl3, stronger effect = lower value",1.02
same,normalized growth,"S. cerevisiae deletion strains, locus YPL055C, strain LGE1, stronger effect = lower value",1.06
same,normalized growth,"S. cerevisiae deletion strains, locus YPL078C, strain atp4, stronger effect = lower value",1.02
same,normalized growth,"S. cerevisiae deletion strains, locus YPL106C, strain sse1, stronger effect = lower value",1.03
same,normalized growth,"S. cerevisiae deletion strains, locus YPL240C, strain hsp82, stronger effect = lower value",1
same,normalized growth,"S. cerevisiae deletion strains, locus YPL256C, strain CLN2, stronger effect = lower value",1.06
same,normalized growth,"S. cerevisiae deletion strains, locus YPR119W, strain clb2, stronger effect = lower value",0.986
same,normalized growth,"S. cerevisiae deletion strains, locus YPR141C, strain kar3, stronger effect = lower value",1
same,normalized growth,"S. cerevisiae deletion strains, locus YPR163C, strain tif3, stronger effect = lower value",1
same,normalized growth,"S. cerevisiae deletion strains, locus YPR167C, strain met16, stronger effect = lower value",1.05
same,normalized growth,"S. cerevisiae deletion strains, strain wtn01, stronger effect = lower value",1
same,normalized growth,"S. cerevisiae strains, strain wild type, stronger effect = lower value",1.02
